The record followed here is PubChem BioAssay (Tox21).

Assay [1] can be described thus: qHTS RealTime-Glo MT Cell Viability Assay in HEK293 cells - 0 hour (AID 1224880). Further: top concentration of the series differs between compounds; nearly all actives have a fitted effect of over 45% in size. In outline: (§1)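 Real-time viability in HEK293: signal arises when living cells convert a prosubstrate for NanoLuc in the medium, so luminescence tracks viable cell number. Compound (23 nL, DMSO) added 5 h post-seeding; kinetic reads at 0–40 h, 37 C.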
Assay [2] can be described thus: A CellTox Green Cytotoxicity Assay to monitor cytotoxicity in HEK293 cells - 32 hour (AID 1224881). Further: nearly all actives have a fitted effect of over 40% in size. The method in brief:
(§2)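 Cells (HEK293, 600/well) and dye reagent are dispensed together. After 5 h at 37 C, 23 nL compound is pinned in. Plates stay at 37 C for 40 h with fluorescence read at 0h, 8h, 16h, 24h, 32h and 40h.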

The nature of assay [3]: A CellTox Green Cytotoxicity Assay to monitor cytotoxicity in HepG2 cells - 0 hour (AID 1224882). Further: nearly all actives have a fitted effect of over 35% in size. Further: potency means the concentration at half of the fitted maximal effect. In outline:
(§3)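 Cells and non-lytic dye reagent are dispensed together (600 HepG2 cells/well) and incubated 5 h before DMSO compound transfer. Kinetic fluorescence is then recorded in the same wells during 40 h at 37 C.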

The nature of assay [4]: A CellTox Green Cytotoxicity Assay to monitor cytotoxicity in HepG2 cells - 32 hour (AID 1224883). Further: nearly all actives have a fitted effect of over 50% in size. In outline:
as §3

Assay [5] is described as follows: A CellTox Green Cytotoxicity Assay to monitor cytotoxicity in HEK293 cells - 8 hour (AID 1224884). Further: nearly all actives have a fitted effect of over 35% in size. In outline:
as §2

The nature of assay [6]: qHTS RealTime-Glo MT Cell Viability Assay in HepG2 cells - 16 hour (AID 1224885). Further: nearly all actives have a fitted effect of over 50% in size. The method in brief:
(§4)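 HepG2 suspension premixed with RealTime-Glo reagents is plated at 600 cells per well and left 5 h at 37 C/5% CO2. Compounds in DMSO then go in, and bioluminescence reflecting viable cell number is recorded over 40 h.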

A short description of assay [7]: qHTS RealTime-Glo MT Cell Viability Assay in HEK293 cells - 24 hour (AID 1224886). Further: top concentration of the series differs between compounds; nearly all actives have a fitted effect of over 50% in size. The method in brief:
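Reads taken at 0, 8, 16, 24, 32 and 40 h from the same wells. HEK293 cells (600/well) carried RealTime-Glo reagents from seeding, with compound added after a 5 h settle at 37 C.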

The nature of assay [8]: qHTS RealTime-Glo MT Cell Viability Assay in HEK293 cells - 8 hour (AID 1224887). Further: top concentration of the series differs between compounds; nearly all actives have a fitted effect of over 50% in size. The method in brief:
as §1

Assay [9] can be described thus: A CellTox Green Cytotoxicity Assay to monitor cytotoxicity in HEK293 cells - 16 hour (AID 1224888). Further: nearly all actives have a fitted effect of over 35% in size. In outline:
as §2

Assay [10] is described as follows: qHTS RealTime-Glo MT Cell Viability Assay in HepG2 cells - 0 hour (AID 1224889). Further: nearly all actives have a fitted effect of over 50% in size. The method in brief: as §4
The nature of assay [11]: A CellTox Green Cytotoxicity Assay to monitor cytotoxicity in HepG2 cells - 8 hour (AID 1224890). Further: nearly all actives have a fitted effect of over 45% in size. The method in brief:
as §3

Assay [12] in a line: qHTS assay to identify small molecule antagonists of the estrogen receptor alpha (ER-alpha) signaling pathway using the BG1 cell line in the presence of 0.1 nM 17-beta-estradiol - cell viability counter screen (AID 1259241). Further: nearly all actives have a fitted effect of over 40% in size. In outline: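 Cytotoxicity counter-screen: live-cell protease activity measured by fluorescence (30 min reagent step) in the same wells. Cells were VM7Luc4E2 with endogenous ER-alpha and ERE-driven luciferase, treated 22 hr at 37C alongside 0.1 nM 17beta-estradiol final.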

Assay [13] in a line: qHTS assay to identify small molecule antagonists of the androgen receptor (AR) signaling pathway using the MDA cell line in the presence of 0.5 nM R1881 - cell viability counter screen (AID 1259242). Further: nearly all actives have a fitted effect of over 45% in size. In outline:
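Steps: plate MDA-kb2 cells, rest 5 hr at 37C without CO2; pin in compounds in DMSO; add R1881 to 0.5 nM final; incubate 16 hr; add CellTiter-Fluor, 30 min; read fluorescence.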

The nature of assay [14]: qHTS assay to identify small molecule HDAC inhibitors - cell viability counter screen (AID 1259365). In outline:
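CellTiter-Glo luminescence (30 min, room temperature) reported viability after a 2 h compound exposure at 37 C. Cells: wild-type HCT-116, 1,500 per well, seeded the night before.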

Assay [15] is described as follows: qHTS assay to identify small molecule agonists of the sonic hedgehog signaling (Shh) pathway - cell viability counter screen (AID 1259366). Further: nearly all actives have a fitted effect of over 50% in size. In outline: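 Cytotoxicity counter screen: CellTiter-Fluor reagent added after 23 h compound exposure, then 1 h at 37C and fluorescence read. Cells were 3T3 Gli1-Luc, seeded 2,000 per well and dosed 4 h post-plating.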
A short description of assay [16]: qHTS assay to identify small molecule antagonists of the sonic hedgehog signaling (Shh) pathway - cell viability counter screen (AID 1259367). Further: nearly all actives have a fitted effect of over 55% in size. The method in brief: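 Cytotoxicity was assessed in parallel with Shh reporter activity by measuring live-cell protease fluorescence (CellTiter-Fluor) in NIH/3T3 cells stably carrying Gli1-Luc, treated with compound under conditioned medium stimulation for 23 hr plus 1 hr reagent incubation.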

Assay [17] is described as follows: qHTS assay to identify small molecule HDAC inhibitors (AID 1259364). Further: potency means the concentration at half of the fitted maximal effect.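 Further: wild-type HCT-116 cells with endogenous class I/II HDAC activity; nearly all actives have a fitted effect of over 45% in size.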 In outline: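 Cells (HCT-116, wild type) are seeded at 1,500 per well, incubated overnight, treated with compound in DMSO for 2 hr, then developed with HDAC-Glo I/II reagent for 30 min at room temperature.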
The target of assay [18] is Androgen receptor (Homo sapiens) (UniProt P10275). The assay can be described thus: qHTS assay to identify small molecule antagonists of the androgen receptor (AR) signaling pathway using the MDA cell line in the presence of 0.5 nM R1881 (AID 1259243). Further: nearly all actives have a fitted effect of over 50% in size. The method in brief: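 Stably transfected MDA-kb2 cells express luciferase from an MMTV promoter bearing both AR and GR response elements. Compounds plus 0.5 nM R1881 (final) were incubated 16 hr at 37C without CO2, then luminescence measured.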

The target of assay [19] is Estrogen receptor (Homo sapiens) (UniProt P03372). Nature of the assay: qHTS assay to identify small molecule antagonists of the estrogen receptor alpha (ER-alpha) signaling pathway using the BG1 cell line in the presence of 0.1 nM 17-beta-estradiol (AID 1259244). Further: nearly all actives have a fitted effect of over 50% in size. In outline:
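Antagonist mode: compounds in DMSO are pinned onto VM7Luc4E2 reporter cells, 0.1 nM final 17beta-estradiol is added, and after 22 h at 37C luciferase luminescence is measured with ONE-Glo.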

A short description of assay [20]: qHTS assay to identify small molecule phospholipidosis (PLD) inducers (AID 1259344; active means well fitted curve in the direction sought with a large enough effect; an effect the other way counts as inactive or inconclusive). The method in brief: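 Cells (HepG2, 900 per well) attach for 4 h, receive LipidTOX Red and compound together, incubate 24 h at 37 C, are fixed 30 min with paraformaldehyde/Hoechst, then imaged at one site per well.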

Values without a mark were called inactive. Results filed as inconclusive are left out. Calls of active or inactive are those of the source. Unless noted, the call rests on the fitted dose curve; in most records, active means well fitted curve in the direction sought with a large enough effect in the repeat runs; inconclusive means weak or mixed curves; inactive means no such curve, though single readings can be large; an effect the other way counts as inactive or inconclusive.

Chain of Androgen receptor (Homo sapiens) (P10275 whole entry, looked up): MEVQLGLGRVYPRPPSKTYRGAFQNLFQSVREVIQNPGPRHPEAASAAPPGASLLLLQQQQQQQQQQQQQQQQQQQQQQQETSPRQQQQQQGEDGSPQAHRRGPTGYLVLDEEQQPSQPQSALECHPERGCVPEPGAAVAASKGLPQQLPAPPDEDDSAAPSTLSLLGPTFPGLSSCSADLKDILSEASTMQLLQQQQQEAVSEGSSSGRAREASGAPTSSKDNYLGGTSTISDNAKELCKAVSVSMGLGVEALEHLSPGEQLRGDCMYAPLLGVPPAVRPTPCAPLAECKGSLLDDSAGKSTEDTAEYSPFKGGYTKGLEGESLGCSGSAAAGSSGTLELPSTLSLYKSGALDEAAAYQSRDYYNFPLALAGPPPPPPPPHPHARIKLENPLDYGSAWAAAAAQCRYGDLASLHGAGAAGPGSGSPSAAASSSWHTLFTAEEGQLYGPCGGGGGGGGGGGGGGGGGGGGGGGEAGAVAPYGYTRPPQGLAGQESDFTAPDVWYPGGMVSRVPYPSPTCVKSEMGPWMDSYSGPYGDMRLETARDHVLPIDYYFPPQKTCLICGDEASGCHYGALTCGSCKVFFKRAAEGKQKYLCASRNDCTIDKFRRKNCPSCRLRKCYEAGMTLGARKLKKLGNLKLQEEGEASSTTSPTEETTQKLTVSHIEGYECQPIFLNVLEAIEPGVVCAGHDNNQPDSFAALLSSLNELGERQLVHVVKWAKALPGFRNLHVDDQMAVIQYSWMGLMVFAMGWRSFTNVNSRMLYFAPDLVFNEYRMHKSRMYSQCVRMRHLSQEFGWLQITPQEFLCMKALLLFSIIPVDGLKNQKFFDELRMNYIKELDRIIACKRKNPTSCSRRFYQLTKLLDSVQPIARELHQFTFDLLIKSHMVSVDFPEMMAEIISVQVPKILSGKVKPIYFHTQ
Chain of Estrogen receptor (Homo sapiens) (P03372 whole entry, looked up): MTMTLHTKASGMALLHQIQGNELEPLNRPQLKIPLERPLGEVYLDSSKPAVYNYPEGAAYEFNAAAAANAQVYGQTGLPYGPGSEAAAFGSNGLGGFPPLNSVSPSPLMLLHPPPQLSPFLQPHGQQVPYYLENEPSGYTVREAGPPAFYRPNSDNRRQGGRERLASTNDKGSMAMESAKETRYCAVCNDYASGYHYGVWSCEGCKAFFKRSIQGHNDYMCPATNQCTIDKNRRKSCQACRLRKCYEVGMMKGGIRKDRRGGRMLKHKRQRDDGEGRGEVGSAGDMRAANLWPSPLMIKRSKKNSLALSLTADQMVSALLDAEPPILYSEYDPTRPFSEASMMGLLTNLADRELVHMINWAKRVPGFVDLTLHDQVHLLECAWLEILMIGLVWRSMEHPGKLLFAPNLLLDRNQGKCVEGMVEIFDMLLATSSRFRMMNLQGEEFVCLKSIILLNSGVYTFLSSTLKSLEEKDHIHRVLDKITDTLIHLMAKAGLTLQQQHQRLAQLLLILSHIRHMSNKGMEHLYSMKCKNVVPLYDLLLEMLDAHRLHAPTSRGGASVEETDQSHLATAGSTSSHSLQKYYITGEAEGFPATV

With `COC(C(=O)O)c1ccccc1` (configuration not stated), the call in [1], in [6], in assay [12], in assay [13], in assay [14] and in assay [16] was inactive. For the same compound, the Potency result in assay [2], in [3], in assay [4], in [5], in assay [7] and in [8] was “inactive” each time. Further, the Potency entry in assay [9], in assay [10], in assay [11] and in assay [15] was “inactive” throughout.
For `C(=C(c1ccccc1)c1ccccc1)c1ccccc1`, the outcome in [1], in [6], in [12], in [13], in assay [14] and in [16] was inactive. The Potency result in assay [2], in [3], in [4], in assay [5], in assay [8] and in assay [9] was “inactive” throughout. Moreover, the Potency result in assay [10], in assay [11] and in assay [17] was “inactive” in each case.
Take `OC[C@H]1O[C@@H]2O[C@H]3[C@H](O)[C@@H](O)[C@@H](O[C@H]4[C@H](O)[C@@H](O)[C@@H](O[C@H]5[C@H](O)[C@@H](O)[C@@H](O[C@H]6[C@H](O)[C@@H](O)[C@@H](O[C@H]7[C@H](O)[C@@H](O)[C@@H](O[C@H]8[C@H](O)[C@@H](O)[C@@H](O[C@H]9[C@H](O)[C@@H](O)[C@@H](O[C@H]1[C@H](O)[C@H]2O)O[C@@H]9CO)O[C@@H]8CO)O[C@@H]7CO)O[C@@H]6CO)O[C@@H]5CO)O[C@@H]4CO)O[C@@H]3CO`: the compound was classed as inactive in [1], in assay [6], in [12], in [13], in [14] and in assay [16]. Moreover, the Potency entry in assay [2], in assay [3], in assay [4], in assay [5], in [7] and in assay [8] was “inactive” in each case. Besides, the Potency entry in assay [9], in [10], in assay [11] and in assay [15] was “inactive” each time.
As for `CC(C)c1ccc2oc3nc(N)c(C(=O)O)cc3c(=O)c2c1`, the compound was called inactive in assay [1], in assay [6], in [12], in [13], in assay [19] and in [16]. For the same compound, the Potency entry in [2], in assay [3], in assay [4], in [5], in [8] and in assay [9] was “inactive” in each case. Further, the Potency entry in assay [10], in [11], in assay [18] and in assay [20] was “inactive” each time. The Potency in assay [17] was 0.266 µM (active).
As for `CCCOCC(C)OCC(C)O` (configuration not stated), the call in assay [1], in [12], in assay [13], in assay [14] and in assay [16] was inactive. Moreover, the Potency result in assay [2], in assay [3], in [4], in [5], in assay [7] and in assay [8] was “inactive” in each case. Further, the Potency entry in [9], in assay [10], in assay [11], in assay [18], in assay [17] and in [15] was “inactive” each time.
For the compound `NC(=O)c1ncn([C@@H]2O[C@H](CO)[C@@H](O)[C@H]2O)c1N`, the outcome in [1], in assay [6], in assay [12], in assay [13], in assay [19] and in [14] was inactive. In assay [16], the outcome was inactive. Besides, the Potency result in [2], in assay [4], in assay [5], in [7], in assay [8] and in assay [9] was “inactive” throughout. In addition, the Potency result in assay [10], in assay [20], in assay [17] and in assay [15] was “inactive” throughout. Also, in [3], the Potency is 10.7 µM (active).
In the case of `N[C@@H](CS)C(=O)O`, the compound was called inactive in assay [1], in [6], in assay [12], in assay [13], in [14] and in assay [16]. Moreover, the Potency entry in assay [2], in assay [3], in [4], in assay [5], in [8] and in [9] was “inactive” throughout. Further, the Potency result in [10], in [11] and in assay [15] was “inactive” each time.
Take `CN(C)CCn1nnnc1SCC1=C(C(=O)O)N2C(=O)[C@@H](NC(=O)Cc3csc(N)n3)[C@H]2SC1`: the compound was called inactive in assay [1], in assay [6], in assay [12], in [13], in assay [14] and in assay [16]. Besides, the Potency result in assay [2], in [3], in assay [4], in assay [5], in [8] and in assay [9] was “inactive” throughout. In addition, the Potency entry in assay [10], in assay [11], in assay [18], in assay [20], in assay [17] and in assay [15] was “inactive” throughout.
